# Source: PubChem BioAssay (National Center for Advancing Translational Sciences (NCATS))
# Most compounds without a hit are left out; they make up all but 9.2% or so of the library.
# Rab9 promoter act: qHTS Assay for Rab9 Promoter Activators | Potency, µM (titrated, usually from 9.22 µM), for the others: at the top dose activation, negative = inhibition, actives largely listed as activators | Huh7 Rab9 promoter-luciferase reporter, luminescence, 24 h | 320,000 compounds, 2.8% hits | AID 485297, 2010; further: % of control where 0% means no effect; nearly all actives have a fitted effect of over 60% in size
#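 Luminescence read-out: Huh7 cells stably expressing Rab9-luciferase, treated 24 h with compound at 37 °C, then lysed with luciferase reagent for 10 min at ambient before reading.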
# NPC1 promoter act: qHTS Assay for NPC1 Promoter Activators; Huh7 NPC1 promoter luciferase reporter, 24 h; Potency, µM (top dose mostly 9.22 µM), for inactives: at the top dose activation, usual class: activators; 320,000 compounds, 2.4% hits; AID 485313, 2010; further: % of control where 0% means no effect; nearly all actives have a fitted effect of over 60% in size
#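 Stably transfected Huh7 (NPC1 promoter→luciferase), 1500 cells/well in Opti-MEM + 10% FBS, 2 h settle, then compound 24 h at 37 °C. Luminescence after 10 min with Amplite reagent.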
# ELG1 genotox: qHTS screen for small molecules that induce genotoxicity in human embryonic kidney (HEK293T) cells expressing luciferase-tagged ELG1 | AID 504466, 2011 | 330,000 compounds, 1.3% hits | HEK293T ELG1-luciferase reporter, luminescence, 16 h | Potency, µM (doses to about 46 µM), for the others: at the highest dose activity change, positive = activation, actives largely listed as activators; further: % of control where 0% means no effect; nearly all actives have a fitted effect of over 60% in size
#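 HEK293T cells expressing luciferase-tagged ELG1 were exposed to compound or DMSO vehicle for 16 hr at 37 °C and 5% CO2. Luciferase activity was then measured with ONE-Glo after 30 min at room temperature.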
# SMN2 splice enh: qHTS Assay for Enhancers of SMN2 Splice Variant Expression | HEK293 SMN2-luciferase splicing reporter, luminescence, 30-36 h | Potency, µM (doses to about 46.1 µM), inactives show at the highest dose activity change, positive = activation, actives largely listed as activators | 210,000 compounds, 2.8% hits | AID 1458, 2008; further: % of control where 0% means no effect; nearly all actives have a fitted effect of over 55% in size
#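 qHTS luciferase splicing reporter: luminescence rises when SMN2 exon 7 is included in transfected HEK293 cells. Compound exposure lasted 30-36 h at 37C, with 4.5 mM final sodium butyrate as control, followed by a ONE-Glo read.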
# FLuc modulator: qHTS profiling assay for firefly luciferase inhibitor/activator using purifed enzyme and Km concentrations of substrates (counterscreen for miR-21 project); Luciferin 4-monooxygenase (Photinus pyralis), P08659; purified FLuc, Km substrates, luminescence inhibition; Potency, µM (highest dose often 57.5 µM), for the others: at the highest dose activity change, negative = inhibition, actives largely listed as inhibitors; 360,000 compounds, 6.9% hits;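 further: plate controls were vehicle for no effect and reference inhibitor for full effect; nearly all actives have a fitted effect of over 55% in size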
# Target sequence (P08659 whole entry, looked up): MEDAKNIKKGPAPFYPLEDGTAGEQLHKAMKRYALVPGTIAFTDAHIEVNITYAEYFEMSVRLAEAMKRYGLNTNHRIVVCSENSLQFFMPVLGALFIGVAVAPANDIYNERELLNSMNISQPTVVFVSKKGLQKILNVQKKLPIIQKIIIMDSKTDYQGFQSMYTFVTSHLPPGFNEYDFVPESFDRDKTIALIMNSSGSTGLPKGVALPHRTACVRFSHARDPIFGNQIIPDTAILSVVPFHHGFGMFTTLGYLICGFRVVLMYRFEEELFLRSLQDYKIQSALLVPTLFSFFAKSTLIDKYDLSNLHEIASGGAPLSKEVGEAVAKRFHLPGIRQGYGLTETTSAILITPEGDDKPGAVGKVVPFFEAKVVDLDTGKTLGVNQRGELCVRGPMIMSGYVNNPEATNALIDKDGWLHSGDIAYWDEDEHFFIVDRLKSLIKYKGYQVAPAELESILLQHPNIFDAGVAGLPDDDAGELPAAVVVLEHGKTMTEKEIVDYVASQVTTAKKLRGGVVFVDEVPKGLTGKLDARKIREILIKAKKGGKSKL
#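 Purified P. pyralis luciferase, 10 nM final, with Km-level 10 uM D-luciferin and 10 uM ATP in 50 mM Tris acetate pH 7.5, 10 mM Mg acetate, 0.01% Tween-20, 0.05% BSA; 6-point qHTS titration about 60 µM downward; luminescence read.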
# ELG1 repair inh: qHTS screen for small molecules that inhibit ELG1-dependent DNA repair in human embryonic kidney (HEK293T) cells expressing luciferase-tagged ELG1. HEK293T ELG1-luciferase reporter, luminescence, 16 h; DNA damage induced by 5-fluorouridine. Potency, µM (series often up to 46.1 µM), without a hit: at the top dose activity change, negative = inhibition, usual class: inhibitors. 330,000 compounds, 2.3% hits. AID 504467, 2011; further: on the % scale 0 is the no-effect control and ±100 the full control effect; nearly all actives have a fitted effect of over 55% in size
#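 Reporter activity after DNA damage by 5-fluorouridine is monitored. Compound-treated cells incubate 16 hr at 37 °C, then ONE-Glo is added for 30 min before luminescence reading.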
# Active calls of the source: *; ? = inconclusive; · = no result shown; [ ] = another dose, or the depositor's remark. The call rests on the fitted dose curve; in most records, active means well fitted curve in the direction sought with a large enough effect; inconclusive means small, poorly fitted or top-dose-only effect, or another doubt; inactive means no such curve, though single readings can be large; an effect the other way counts as inactive or inconclusive. Potency means the concentration at half of the fitted maximal effect.
SMILES,Rab9 promoter act,NPC1 promoter act,ELG1 genotox,SMN2 splice enh,FLuc modulator,ELG1 repair inh
Cc1ccccc1N=Cc1c(O)n(-c2nccs2)c(=O)c2ccccc12,-6%,-5%,-5%,-3%,?,21µM*
Cc1cc(C(=O)CSc2nc3ccccc3[nH]2)c(C)n1CC1CCCO1 (configuration not stated),?,?,-10%,-53%,0.54µM*,?
CC(OC(=O)c1ccc(F)cc1)C(=O)Nc1nc(-c2cccc([N+](=O)[O-])c2)cs1 (configuration not stated),1%,-3%,-2%,10%,0%,?
COc1ccccc1N1CC(C(=O)OCC(=O)Nc2c(C)cccc2C)CC1=O (configuration not stated),-2%,-1%,5%,·,3%,14%
c1csc(Cc2nn3c(-c4ccncc4)nnc3s2)c1,-5%,9%,-19%,-5%,5%,10µM*
COc1ccc(OC)c(/C=C/C(=O)Nc2ccc(OC)nc2)c1,1%,-2%,2%,-4%,?,-5%
COC(=O)CCCC(=O)N1CCCC(CCC(=O)NCc2ccc(F)c(F)c2)C1 (configuration not stated),-3%,-4%,?,·,17µM*,-18%
Cc1csc(NC(=O)CSc2nnc(-c3ccoc3C)o2)n1,?,?,9%,11µM*,-3%,?
Cc1cc(OCC(O)CN2CCc3ccccc3C2)ccc1Cl (configuration not stated),-5%,0%,-9%,·,-3%,-11%
CS(=O)(=O)N1CCN(Cc2ccc([N+](=O)[O-])cc2)CC1,-11%,-7%,0%,·,-3%,11%
CC(=O)c1c(C)[nH]c(C(=O)OCC(=O)NCCc2ccc(Cl)cc2)c1C,2%,-2%,-9%,-22%,4%,?
NC(=O)COc1ccccc1,-5%,-4%,-3%,·,0%,-10%
O=C(Nc1ccc2c(c1)OCCO2)c1cccc2nc3ccccc3nc12,-1%,-3%,-5%,-17%,?,?
Cc1ccc(C(=O)Nc2ccc3c(c2)OCO3)cc1NC(=O)c1ccco1,?,18%,10%,?,?,?
O=C1c2ccccc2NC(c2cnc3ccccc3n2)N1O (configuration not stated),0.89µM*,1.3µM*,?,11µM*,2.4µM*,?
CC(C)(C)c1ccc(OCC(=O)N2CCN(c3ccccn3)CC2)cc1,-1%,6%,-3%,·,12µM*,?
COCCCNc1nc2c(c(=O)n(C)c(=O)n2C)n1Cc1cccc(OC)c1,0%,-8%,-1%,-22%,4%,15µM*
COc1ccc(OCC(O)CNC(=O)/C=C/c2cccc([N+](=O)[O-])c2)cc1 (configuration not stated),-3%,-2%,-1%,-4%,-1%,?
COc1ccccc1N1CCN(C(=O)c2ccc3nc(-c4ccco4)c(-c4ccco4)nc3c2)CC1,-4%,-2%,-13%,-63%,-15%,7.3µM*
C[C@@H](C(=O)Nc1cccc(S(=O)(=O)N2CCOCC2)c1)N1C(=O)C2CC=CCC2C1=O (some centres not stated),2%,2%,-1%,-3%,-2%,8%
COc1ccc2[nH]cc(CCNC(=O)CS(=O)(=O)Cc3ccccc3)c2c1,10%,-4%,-3%,·,-2%,-1%
CN(C)c1ccc(NC(=O)c2cccc(C(=O)Nc3ccc(N(C)C)cc3)n2)cc1,3.2µM*,2.8µM*,5%,14µM*,1.5µM*,?
CC(=O)c1cccc(NC(=O)c2cc3ccccn3n2)c1,4µM*,1.8µM*,18µM*,24%,3.4µM*,?
CCc1ccc(N(CC(=O)NC2CC2)S(=O)(=O)c2ccc(C)cc2)cc1,2%,6%,2%,·,-1%,14%
O=C(O)CSc1cc(NS(=O)(=O)c2ccc(Cl)cc2)c2ccccc2c1O,-33%,-21%,-31%,·,?,?
